# ± gives the standard deviation of the averaged measurements.
# Assays:
# [1] = test system: (+)-isopinocamphone A-neuron OSN class; experiment: net action potential response of A-neuron (blank-subtracted) (spikes/s (Hz)); higher = stronger excitation; conditions: 10 µg on filter paper; neuron: A neuron (large spike amplitude)
# In short: (§1)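 Spikes were counted in AutoSpike for the large-amplitude A-neuron or the small-amplitude B-neuron, using 0.5 s windows across 1–4 sensilla. Responses were reported as spikes/s after subtraction of the pre-stimulus count and of the blank, averaged across sensilla. The recordings came from one fixed antenna of live lab-reared adult Ips typographus via tungsten electrodes under a humidified, charcoal-filtered airstream of 1.8 L/min, with each compound given as 10 μg in paraffin oil on filter paper in a pipette, pulsed for 0.5 s at 0.3 L/min.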
# [2] = test system: (+)-trans-4-thujanol A-neuron OSN class; experiment: as above; conditions: 10 µg on filter paper; neuron: A neuron (large spike amplitude)
# In short: as §1
# [3] = test system: (5S,7S)-trans-conophthorin A-neuron OSN class; experiment: as above; conditions: 10 µg on filter paper; neuron: A neuron (large spike amplitude)
# In short: as §1
# [4] = test system: myrcene A-neuron OSN class; experiment: as above; conditions: 10 µg on filter paper; neuron: A neuron (large spike amplitude)
# In short: as §1
# [5] = test system: p-cymene A-neuron OSN class; experiment: as above; conditions: 10 µg on filter paper; neuron: A neuron (large spike amplitude)
# In short: as §1
# [6] = test system: lanierone-responsive B-neuron OSN class (ItypOR36); experiment: net action potential response of lanierone B-neuron (blank-subtracted) (spikes/s (Hz)); higher = stronger excitation; conditions: 10 µg on filter paper, neuron: B neuron (small spike amplitude)
# In short: as §1
# [7] = test system: ipsdienol A-neuron OSN class; experiment: net action potential response of A-neuron (blank-subtracted) (spikes/s (Hz)); higher = stronger excitation; conditions: 10 µg on filter paper; neuron: A neuron (large spike amplitude)
# In short: as §1
# [8] = co-localized A-neuron class: (4S)-cis-verbenol
# [9] = co-localized A-neuron class: (5S,7S)-trans-conophthorin
# [10] = co-localized A-neuron class: (+)-isopinocamphone
# [11] = co-localized A-neuron class: (+)-trans-4-thujanol
# [12] = co-localized A-neuron class: ipsdienol
# [13] = co-localized A-neuron class: myrcene
# [14] = co-localized A-neuron class: p-cymene
Compound,net action potential response [1],net action potential response [2],net action potential response [3],net action potential response [4],net action potential response [5],"net action potential response [6, 8]","net action potential response [6, 9]","net action potential response [6, 10]","net action potential response [6, 11]","net action potential response [6, 12]","net action potential response [6, 13]","net action potential response [6, 14]",net action potential response [7]
C=Cc1ccc(OC)cc1 [4-Vinyl anisole],-0.667 ± 4.2,1.5 ± 3.4,-1.33 ± 3.1,-2,15.3 ± 14,1.33 ± 9,3.33 ± 4.6,1.33 ± 9.2,-2.5 ± 5.5,2.67 ± 6.4,0,0 ± 7.2,
CCC/C=C\CO,18 ± 19,25.5 ± 12,-2 ± 6,2,0,2 ± 11,2 ± 5.3,-7.33 ± 4.6,2 ± 3.6,0.667 ± 3.1,6,2.67 ± 4.2,
C[C@@H]1C(=O)C[C@H]2C[C@@H]1C2(C)C [(+)-Isopinocamphone],172 ± 28,-2 ± 5.9,1.33 ± 1.1,-4,-3.33 ± 2.3,-0.667 ± 17,1.33 ± 5,-5.33 ± 3.1,1 ± 2.6,-2 ± 2,-2,-0.667 ± 3.1,0 ± 5.3
CC1=CC(C)(C)C=C(O)C1=O [Lanierone],46.7 ± 9.2,-1.5 ± 1.9,-1.5 ± 7,0,1.33 ± 1.1,135 ± 24,141 ± 31,160 ± 24,155 ± 24,121 ± 13,144,151 ± 12,
CC1=CCC2CC1C2(C)C (stereo not drawn) [(+)-α-Pinene],3.33 ± 3.1,2.5 ± 3,-1.5 ± 6.8,4,2.67 ± 1.1,0 ± 12,-0.5 ± 4.7,0.667 ± 5.8,2 ± 2.8,-4 ± 4,-4,1.33 ± 7,
CC(=O)OC/C=C(\C)CCC=C(C)C [Geranyl acetate],0.667 ± 7,0,2 ± 7.2,-4,1 ± 1.4,-2.67 ± 7.6,-2 ± 9.2,-0.667 ± 2.3,-2 ± 4.3,-2 ± 5.3,0,-2 ± 5.7,
CCC(C)CO (racemic) [(±)-2-Methyl-1-butanol],0 ± 2,2.5 ± 6.8,5 ± 1.1,4,8 ± 4,0 ± 3.5,2 ± 3.3,-2 ± 2,3.5 ± 3,-1.33 ± 5,-4,-2 ± 4,
"COc1ccc(C)cc1OC [3,4-Dimethoxytoluene]",0.667 ± 3.1,1.5 ± 3.8,2.67 ± 6.4,4,1.33 ± 1.1,5.33 ± 11,0 ± 7.2,1.33 ± 2.3,-1.5 ± 3.4,2 ± 6,2,-2 ± 6.9,
CC12CCC(CC1=O)C2(C)C (racemic) [(±)-Camphor],125 ± 40,2 ± 5.7,5.33 ± 7,-6,6.67 ± 16,-2.67 ± 3.1,0,-6.67 ± 2.3,-1.5 ± 1,-2.67 ± 6.1,-2,1 ± 1.4,
OCCc1ccccc1 [2-Phenylethanol],7.33 ± 3.1,3.5 ± 4.7,0 ± 1.6,0,2.67 ± 3.1,-4 ± 2,-3 ± 3.8,2 ± 3.5,1 ± 3.5,-3.33 ± 11,2,6 ± 10,-2.67 ± 3.1
C=C(C)C1CC=C(C)C(=O)C1 (racemic) [(±)-Carvone],-1.33 ± 1.1,1 ± 2.6,1 ± 3.5,0,30 ± 22,-1.33 ± 5,1.5 ± 2.5,2.67 ± 2.3,1 ± 2.6,-4.67 ± 2.3,6,0 ± 5.3,0 ± 3.5
C=CC(C)(C)O [2-Methyl-3-buten-2-ol],0.667 ± 1.1,7 ± 11,3.33 ± 4.2,-8,1 ± 1.4,-4.67 ± 5,-4.67 ± 7,2 ± 2,-3.5 ± 7.2,3.33 ± 11,4,-6 ± 2.8,0 ± 4
COc1ccc(C)cc1 [4-Methyl anisole],7.33 ± 4.6,6.5 ± 3.4,2 ± 2,-4,44 ± 12,-1.33 ± 8.3,2 ± 3.5,2.67 ± 1.1,-2 ± 6.7,0.667 ± 10,-8,-2.67 ± 3.1,4 ± 2
C=CC(O)CCCCC (racemic) [(±)-1-Octen-3-ol],-4.67 ± 1.1,33 ± 24,1.5 ± 2.5,2,1.33 ± 1.1,-6.67 ± 5,-0.5 ± 2.5,-2 ± 4,0 ± 1.6,-3.33 ± 1.1,4,0.667 ± 3.1,-0.667 ± 2.3
CC/C=C/CCO,8.67 ± 14,27.5 ± 23,-2 ± 2,-4,0.667 ± 3.1,2 ± 4,-5.33 ± 6.1,-2 ± 5.3,-0.5 ± 6.6,0 ± 4,-2,-0.667 ± 3.1,
C=C(C)[C@@H]1CC=C(C)CC1 [(-)-Limonene],-0.667 ± 4.2,2 ± 1.6,0 ± 2,6,26.7 ± 13,-1.33 ± 5.8,-2.67 ± 3.1,-0.667 ± 2.3,2.5 ± 5.3,1.33 ± 4.6,-8,-1.33 ± 4.2,
CC/C=C\CCO,10.7 ± 27,74.5 ± 42,-2 ± 4,6,0 ± 4,2.67 ± 6.4,-4 ± 6,-4 ± 2,-4.5 ± 3.4,-5.33 ± 5.8,-6,0,
"CC1=CCC2C(C1)C2(C)C (single isomer, unassigned; (+)) [(+)-3-Carene]",2 ± 5.3,7.5 ± 6.8,6.67 ± 4.6,12,50.7 ± 18,1.33 ± 13,3.33 ± 2.3,-2.67 ± 5,-2.5 ± 2.5,-1.33 ± 4.2,-2,-3.33 ± 4.2,2.67 ± 5.8
COc1ccccc1 [Anisole],2 ± 5.3,1 ± 4.2,1.33 ± 4.2,-2,10.7 ± 5.8,-1.33 ± 8.3,0 ± 6,-2.67 ± 2.3,-2.5 ± 4.1,2.67 ± 4.6,2,-3 ± 1.4,
"CC12CCC(CC1)C(C)(C)O2 [1,8-Cineole]",-2.67 ± 2.3,1 ± 3.8,2.67 ± 10,8,13.3 ± 11,4 ± 9.2,-6.67 ± 6.1,0.667 ± 4.2,-1 ± 2.6,0 ± 10,-4,0 ± 5.3,
CC1=C[C@@H](O)[C@H]2C[C@@H]1C2(C)C [(-)-trans-Verbenol],0.667 ± 10,5.5 ± 5.7,13 ± 20,6,2 ± 2,-1.33 ± 9,-3.5 ± 6,1.33 ± 2.3,-2 ± 2.8,2 ± 4,-4,-2 ± 9.2,
CCCCCC(O)CC (racemic) [(±)-3-Octanol],10 ± 10,57.5 ± 45,13 ± 10,6,3.33 ± 2.3,1.33 ± 7.6,-1 ± 3.5,-3.33 ± 4.2,-4 ± 8.6,-4.67 ± 4.2,-6,-3.33 ± 5.8,
